Measured values: PubChem BioAssay
The source made the active and inactive calls. Unless noted, how the calls were made is not given here.

Experiments:
[1] = system: XIP peptide (Xip251-270) binding; experiment: small-molecule binders of XIP peptide, primary screen, biochemical, small-molecule microarray, fluorescence 635/667 nm, 0.1 µg/mL protein (AID 1182); conditions: fluorescent protein binding, 635 nm, higher = more signal, called active from +8 up or from −8 down
XIP peptide (Xip251-270) = experiment: small-molecule binders of XIP peptide, primary screen, biochemical, small-molecule microarray, fluorescence 635/667 nm, 0.5 µg/mL protein (AID 1183); conditions: small-molecule microarray binding, fluorescence 635 nm; higher = more signal
[2] = Plasmodium falciparum growth inhibition, primary screen, strain 3D7, DAPI fluorescence, 100 nL (AID 1184);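 further: parasites grown inside human red blood cells in medium with human serum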; conditions: P. falciparum 3D7 growth, 3 d, higher = more signal
[3] = molecular target: Homeobox protein Hox-A13 (Mus musculus) (UniProt Q62424); experiment: inhibitors of HoxA13-DNA binding, primary screen, biochemical, fluorescence polarization, labeled oligonucleotide (AID 1185); conditions: 15 min, higher = more signal, called active from +8 up or from −8 down
[4] = inhibitors of hydroxyurea-induced Chk1 phosphorylation, primary screen, imaging, HeLa, phospho-Chk1 antibody, percent positive cells (AID 1186); conditions: hydroxyurea-induced phospho-Chk1 immunofluorescence imaging, higher = more signal
[5] = inhibitors of hydroxyurea-induced Chk1 phosphorylation, primary screen, imaging, HeLa, phospho-Chk1 nuclear intensity (AID 1187); conditions: hydroxyurea-induced phospho-Chk1 immunofluorescence imaging, higher = more signal

Homeobox protein Hox-A13 (Mus musculus), sequence (Q62424 whole entry, looked up): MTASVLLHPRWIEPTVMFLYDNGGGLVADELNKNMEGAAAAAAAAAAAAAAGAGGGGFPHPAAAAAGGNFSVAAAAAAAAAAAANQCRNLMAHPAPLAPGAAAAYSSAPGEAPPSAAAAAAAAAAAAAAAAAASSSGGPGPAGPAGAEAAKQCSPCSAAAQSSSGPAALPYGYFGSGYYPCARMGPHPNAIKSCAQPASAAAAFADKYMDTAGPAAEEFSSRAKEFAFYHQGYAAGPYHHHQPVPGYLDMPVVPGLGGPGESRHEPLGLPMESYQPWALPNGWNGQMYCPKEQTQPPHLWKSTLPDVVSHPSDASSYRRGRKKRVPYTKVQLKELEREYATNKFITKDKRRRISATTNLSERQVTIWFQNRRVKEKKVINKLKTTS

Row | SMILES | composite z-score [1] | composite z-score (XIP peptide (Xip251-270)) | z-score [2] | z-score [3] | z-score [4] | z-score [5]
1 | C[C@]1(C(=O)NCc2ccccc2)c2ccccc2C(=O)N(Cc2ccc(OC(F)(F)F)cc2)[C@H]1c1ccc(CO)cc1 | 0.379 (inactive) | 0.317 | -2.01 | -3.67 (inactive) | -0.347 (inactive) | -0.341 (inactive)
2 | C=CCOC(=O)[C@H]1[C@@H]2C(=O)O[C@@H](c3ccccc3)[C@@H](c3ccccc3)N2[C@@H](c2ccc(OCCOC(=O)[C@@H]3C[C@@H]4C(=O)N5CCC[C@H]5C(=O)N4[C@@H]3c3ccc(O)cc3)cc2)[C@]12C(=O)Nc1ccccc12 | 0.188 (inactive) | 0.838 | -1.8 | 1.28 (inactive) | -0.788 (inactive) | -0.507 (inactive)
3 | C=CC[C@@]1(C(=O)NCC(O)CO)N=C(c2ccc(OCCCO)cc2)O[C@@H]1c1ccccc1N=[N+]=[N-] (stereo partly drawn) | 1.06 (inactive) | 0.885 | -1.84 | -3.62 (inactive) | -0.0138 (inactive) | 0.107 (inactive)
4 | C=CCC(OC(C)=O)[C@@H]1[C@@H](N(Cc2ccc(-c3ccccc3)cc2)C(=O)Cc2ccc(OC)cc2)c2cc(OCCCO)ccc2N1C(=O)c1ccc2ccccc2n1 (stereo partly drawn) | 0.0404 (inactive) | 0.219 | -2.87 | -1.25 (inactive) | -0.0117 (inactive) | 0.336 (inactive)
5 | COCCOC(=O)N1C(=O)[C@@]2(c3cc(C#CC4=CCCCC4)ccc31)[C@H](C(=O)NC[C@H](O)c1ccccc1)[C@H]1C(=O)O[C@H](c3ccccc3)[C@H](c3ccccc3)N1[C@@H]2c1ccc(O)cc1 | 0.304 (inactive) | 0.744 | -1.39 | -0.485 (inactive) | 0.279 (inactive) | 0.475 (inactive)
6 | CCOC(=O)C1=CC[C@@H](c2ccccc2)N(S(=O)(=O)c2ccc(C)cc2)[C@H]1C(=O)OCC | 0.414 (inactive) | -0.404 | -0.799 | -5.23 (inactive) | 0.0256 (inactive) | -0.831 (inactive)
7 | C=C[C@@H](COC(C)=O)N(Cc1ccccc1[N+](=O)[O-])S(=O)(=O)c1ccc(Br)cc1 | 2.18 (inactive) | 0.387 | -0.43 | -2.89 (inactive) | -0.472 (inactive) | -0.567 (inactive)
8 | COC(=O)[C@@]1(Cc2ccccc2)N=C(c2ccc(OCCCO)cc2)O[C@H]1c1ccccc1N=[N+]=[N-] | 0.856 (inactive) | 0.887 | -2.27 | 0.459 (inactive) | -0.48 (inactive) | -0.775 (inactive)
9 | Cc1cc(C)cc(N2C(=O)CS(=O)(=O)C2c2cccc([N+](=O)[O-])c2)c1 (stereo not drawn) | 2.64 (inactive) | 0.0376 | 0.494 | -0.0181 (inactive) | -0.0327 (inactive) | 0.353 (inactive)
10 | CC(C)NC(=O)[C@@H]1c2ccccc2C(=O)N(Cc2ccccc2Cl)[C@H]1c1ccc(CO)cc1 | 0.989 (inactive) | 0.719 | -0.842 | -3.24 (inactive) | 0.323 (inactive) | 0.667 (inactive)
11 | COc1ccc([Si](C)(C)[C@@H]2[C@@H](CC(=O)N3CCC[C@H]3CO)O[C@]3(C(=O)N(C)c4c(Br)cc(C)cc43)[C@H]2C)cc1 | 0.0849 (inactive) | 0.507 | -0.949 | -6.11 (inactive) | -0.477 (inactive) | -0.466 (inactive)
12 | COC(=O)[C@]1(Cc2ccccc2N=[N+]=[N-])N=C(c2ccc(OCCCO)cc2)O[C@@H]1c1ccccc1N=[N+]=[N-] | 0.404 (inactive) | 0.614 | -2.09 | -2.31 (inactive) | -0.53 (inactive) | -0.923 (inactive)
13 | CCCCCCCCCCC(O)C1C=CC2C(=O)N(Cc3ccccc3)C(=O)C2N1n1cnnc1 (stereo not drawn) | 0.109 (inactive) | 0.609 | -1.08 | -2.2 (inactive) | 0.577 (inactive) | -0.034 (inactive)
14 | C=CC[C@@H](OC(=O)Nc1ccc(OC)cc1)c1ccc(O)c2ccccc12 | 1.08 (inactive) | 0.737 | -0.166 | -0.5 (inactive) | 0.311 (inactive) | 0.626 (inactive)
15 | COC(=O)c1c(CC[C@@H](CO)NC(=O)N[C@@H](Cc2ccccc2)Cn2cc(C3(O)CCCCC3)nn2)oc(C(C)=O)c1C(=O)OC | 0.295 (inactive) | 0.536 | -2.48 | -5.32 (inactive) | -0.0682 (inactive) | -0.145 (inactive)
16 | COC(=O)C(CC#Cc1ccc2c(c1)[C@]1(C(=O)N2)[C@H](C(=O)NC[C@H](O)c2ccccc2)[C@H]2C(=O)O[C@H](c3ccccc3)[C@H](c3ccccc3)N2[C@@H]1c1ccc(OCCO)cc1)C(=O)OC | 0.518 (inactive) | 0.736 | -2.15 | -2.24 (inactive) | -0.0625 (inactive) | -0.136 (inactive)
17 | CCOC(=O)C[C@H]1[C@H](OC(=O)Cc2ccc3c(c2)OCO3)[C@@H](NC(=O)C2CCCCC2)c2cc(OCCCO)ccc2N1C(=O)Cc1ccc(OC)cc1 | -0.219 (inactive) | 0.128 | -0.383 | -2 (inactive) | -0.585 (inactive) | -0.868 (inactive)

Row | SMILES | composite z-score [1] | composite z-score (XIP peptide (Xip251-270)) | z-score [2] | z-score [3] | z-score [4] | z-score [5]
18 | CCN(CC)c1ccc(N2CC=CC34O[C@@H]5C=CCCOC(=O)C5[C@H]3C(=O)N(CCCCCO)[C@@H]4C2=O)cc1 (stereo partly drawn) | 0.235 (inactive) | -0.782 | 0.315 | -5.22 (inactive) | 0.234 (inactive) | 0.711 (inactive)
19 | CCCCCCc1nc(CCCc2cc3c(c(CCCCCC)n2)[Si](C(C)C)(C(C)C)OC3)cc2c1[Si](C(C)C)(C(C)C)OC2 | -0.53 (inactive) | -0.442 | -2.33 | -5.85 (inactive) | 0.28 (inactive) | 0.382 (inactive)
20 | COc1c(C)cc(-c2cc3c(c(-c4ccc(Oc5ccccc5)cc4)n2)[Si](C(C)C)(C(C)C)OC3)cc1C | -0.631 (inactive) | -0.466 | -0.898 | -0.746 (inactive) | 0.621 (inactive) | 0.37 (inactive)
21 | O=C(O)[C@H]1C[C@H]2C(=O)NCC(=O)N2[C@H]1c1ccc(O)cc1 | 0.267 (inactive) | -0.212 | 0.137 | -0.43 (inactive) | 0.0056 (inactive) | 0.0301 (inactive)
22 | CCOC(=O)C[C@H]1[C@H](OC(=O)c2ccccc2-c2ccccc2)[C@@H](NC(=O)Cc2ccc(OC)cc2)c2cc(OCCCO)ccc2N1C(=O)c1ccccc1 | 0.277 (inactive) | 0.127 | -1.6 | -3.88 (inactive) | 0.422 (inactive) | 0.137 (inactive)
23 | COc1cccc(C(=O)O[C@H]2CC[C@]3(C)C4=C(CCC3C2(C)C)[C@]2(C)CC[C@H]([C@H](C)CCCC(C)C)[C@@]2(C)CC4)c1 (stereo partly drawn) | -0.019 (inactive) | -0.519 | -0.0127 | -0.87 (inactive) | 0.811 (inactive) | 1.77 (inactive)
24 | COc1ccc([Si](C)(C)[C@H]2[C@H](CCn3cc([C@H](O)c4ccccc4)nn3)O[C@@]3(C(=O)N(Cc4cccc(N5CCC5=O)c4)c4ccccc43)[C@@H]2C)cc1 | 0.275 (inactive) | 0.444 | -1.98 | -2.56 (inactive) | -1.17 (inactive) | -0.364 (inactive)
25 | [N-]=[N+]=NCc1ccccc1C[C@@]1(C(=O)NCC(O)CO)N=C(c2ccc(OCCCO)cc2)O[C@@H]1c1ccccc1CN=[N+]=[N-] (stereo partly drawn) | -0.0479 (inactive) | 0.748 | -2.01 | -3.3 (inactive) | -0.0621 (inactive) | 0.0477 (inactive)
26 | CN(C)CCCCCCNC(=O)[C@H]1C[C@H]2C(=O)N[C@@H](CCCCN)C(=O)N2[C@H]1c1ccc(O)cc1 | 5.07 (inactive) | 0.937 | -0.511 | -0.281 (inactive) | -0.111 (inactive) | 0.501 (inactive)
27 | C=CCC(OC(C)=O)[C@@H]1[C@@H](N(Cc2ccc(-c3cccc(C(F)(F)F)c3)o2)C(=O)c2ccc(C)cc2)c2cc(OCCCO)ccc2N1C(=O)c1ccc(-c2ccccc2)cc1 (stereo partly drawn) | 2.96 (inactive) | 0.0783 | -2.5 | -1.07 (inactive) | -0.205 (inactive) | -0.266 (inactive)
28 | COc1ccc([Si](C)(C)[C@@H]2[C@@H](CCn3cc([C@H](O)c4ccccc4)nn3)O[C@]3(C(=O)N(Cc4ccc(N5C(=O)c6cccc7cccc5c67)cc4)c4ccccc43)[C@H]2C)cc1 | 1.02 (inactive) | 0.182 | -2.8 | 0.474 (inactive) | -0.506 (inactive) | -0.524 (inactive)
29 | C=C(COC)C(=O)CC[C@H](OC(C)=O)c1cccc(OCCO)c1 | 0.623 (inactive) | -0.762 | -2.3 | -4.76 (inactive) | 0.305 (inactive) | -0.0656 (inactive)
30 | CC(C)NC(=O)[C@@]1(Cc2ccccc2I)c2ccccc2C(=O)N(Cc2ccccc2)[C@H]1c1ccc(CO)cc1 | 0.257 (inactive) | 0.784 | -1.22 | -4.87 (inactive) | -0.303 (inactive) | -0.346 (inactive)
31 | COC(=O)[C@@]1(Cc2ccc(OC)cc2)[C@H]2c3cc(C(=O)N4CCCC4)n(Cc4cc(F)cc5c4OCOC5)c3C[C@H]2CN1C(=O)c1ccccc1 | 0.365 (inactive) | 0.857 | -1.72 | -6.08 (inactive) | 0.127 (inactive) | -0.271 (inactive)
32 | COc1ccccc1CN1C(=O)c2ccccc2[C@@H](C(=O)NCCN2CCOCC2)[C@@H]1c1ccc(CO)cc1 | -0.0758 (inactive) | 0.853 | -1.86 | -4.64 (inactive) | 0.193 (inactive) | 0.531 (inactive)
33 | O=C1c2ccccc2[C@@]2(Cc3ccccc3N(Cc3ccccc3)C2=O)[C@H](c2ccc(CO)cc2)N1C1CCCCC1 | -0.204 (inactive) | 0.299 | -0.0438 | -1.21 (inactive) | 0.0191 (inactive) | 0.359 (inactive)
